# Only a selection was taken, and the strongest signals are over-represented in it overall.
# B1: Cohesin-mDC-ASGPR (Macaca mulatta) (protein)
# chain: LDITSHHHHHHDDLDAVRIKVDTVNAKPGDTVRIPVRFSGIPSKGIANCDFVYSYDPNVLEIIEIEPGDIIVDPNPDKSFDTAVYPDRKIIVFLFAEDSGTGAYAITKDGVFATIVAKVKEGAPNGLSVIKFVEVGGFANNDLVEQKTQFFDGGVNVGDTTEPATPTTPVTTPTTTDDLDAASSQNSKFQRDLVTLRTDFSNFTSNTVAEIQALTSQGSSVEEMIASLKAEVEVIKQEQQAVHSEMLLRVQRLMQDLNKLTCQVATLKNNASTERTCCPVNWVEHQDSCYWFSRSGMPWAEAEKHCQLENAHLVVINSREEQNFVQEHLSFAYTWMGLSDREGAWKWVDGTDYETGFQNWKPGQPDDWQGHGLGGGEDCAHFHPDGRWNDDVCQRPYYWVCEAGLTQASQESH
# Assays:
# Test in all cases: glycan array binding signal (z-score within array); higher = stronger binding
# Conditions in all cases: glycan notation: IUPAC condensed, linker removed
# [1] = target: Fuc(a1-2)Gal(b1-3)GalNAc(a1-3)[Fuc(a1-2)]Gal(b1-4)Glc
# Outline: (§1)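 From the Consortium for Functional Glycomics database, 3228 arrays were curated, keeping only those whose protein sequence was available. Binding is given as a within-array Z-score averaged across arrays sharing a protein sequence and across linkers. Negative Z-scores can be read as non-binding.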
# [2] = target: Fuc(a1-2)Gal(b1-3)GalNAc(b1-3)Gal
# Outline: as §1
# [3] = target: Fuc(a1-2)Gal(b1-3)GlcNAc(b1-2)Man(a1-3)[Fuc(a1-2)Gal(b1-3)GlcNAc(b1-2)Man(a1-6)]Man(b1-4)GlcNAc(b1-4)[Fuc(a1-6)]GlcNAc
# Outline: as §1
# [4] = target: Fuc(a1-2)Gal(b1-3)GlcNAc6S
# Outline: as §1
# Fuc(a1-2)Gal(b1-4)Glc = target: Fuc(a1-2)Gal(b1-4)Glc
# Outline: as §1
# [5] = target: Fuc(a1-2)[Gal(a1-3)]Gal(b1-4)GlcNAc(b1-2)Man
# Outline: as §1
# [6] = target: Fuc(a1-2)[GalNAc(a1-3)]Gal(b1-3)GlcNAc(b1-6)GalNAc
# Outline: as §1
# [7] = target: Fuc(a1-2)[GalNAc(a1-3)]Gal(b1-4)GlcNAc(b1-6)GalNAc
# Outline: as §1
# [8] = target: Fuc(a1-2)[GalNAc(a1-3)]Gal(b1-4)[Fuc(a1-3)]GlcNAc
# Outline: as §1
# [9] = target: Fuc(a1-2)[GalNAc(a1-4)]Gal(b1-4)GlcNAc
# Outline: as §1
# [10] = target: Fuc(a1-3)[GalNAc(b1-4)]GlcNAc6S
# Outline: as §1
# Gal(a1-3)Gal = target: Gal(a1-3)Gal
# Outline: as §1
# Gal(a1-4)Gal(b1-4)GlcNAc = target: Gal(a1-4)Gal(b1-4)GlcNAc
# Outline: as §1
# Gal(b1-2)Gal = target: Gal(b1-2)Gal
# Outline: as §1
# [11] = target: Gal(b1-3)GlcNAc(b1-2)Man(a1-3)[Gal(b1-3)GlcNAc(b1-2)Man(a1-6)]Man(b1-4)GlcNAc(b1-4)[Fuc(a1-6)]GlcNAc
# Outline: as §1
# [12] = target: Gal(b1-3)GlcNAc(b1-2)[Gal(b1-3)GlcNAc(b1-6)]Man(a1-6)[Gal(b1-3)GlcNAc(b1-2)Man(a1-3)]Man(b1-4)GlcNAc(b1-4)GlcNAc
# Outline: as §1
# [13] = target: Gal(b1-3)GlcNAc(b1-3)Gal(b1-4)[Fuc(a1-3)]GlcNAc(b1-6)[Gal(b1-3)GlcNAc(b1-3)]Gal(b1-4)Glc
# Outline: as §1
# [14] = target: Gal(b1-3)[Fuc(a1-4)]GlcNAc(b1-6)GalNAc
# Outline: as §1
# [15] = target: Gal(b1-3)[Neu5Ac(a2-6)]GalNAc
# Outline: as §1
# [16] = target: Gal(b1-4)GlcNAc(b1-2)[Gal(b1-4)GlcNAc(b1-6)]Man(a1-6)[Gal(b1-4)GlcNAc(b1-2)Man(a1-3)]Man(b1-4)GlcNAc(b1-4)GlcNAc
# Outline: as §1
# [17] = target: Gal(b1-4)GlcNAc(b1-2)[Gal(b1-4)GlcNAc(b1-6)]Man(a1-6)[Gal(b1-4)GlcNAc(b1-2)Man(a1-3)]Man(b1-4)GlcNAc(b1-4)[Fuc(a1-6)]GlcNAc
# Outline: as §1
# [18] = target: Gal(b1-4)GlcNAc(b1-3)Gal(b1-4)GlcNAc(b1-3)Gal(b1-4)GlcNAc(b1-3)Gal(b1-4)GlcNAc(b1-3)Gal(b1-4)GlcNAc(b1-2)[Gal(b1-4)GlcNAc(b1-3)Gal(b1-4)GlcNAc(b1-3)Gal(b1-4)GlcNAc(b1-3)Gal(b1-4)GlcNAc(b1-3)Gal(b1-4)GlcNAc(b1-6)]Man(a1-6)[Gal(b1-4)GlcNAc(b1-3)Gal(b1-4)GlcNAc(b1-3)Gal(b1-4)GlcNAc(b1-3)Gal(b1-4)GlcNAc(b1-3)Gal(b1-4)GlcNAc(b1-2)Man(a1-3)]Man(b1-4)GlcNAc(b1-4)[Fuc(a1-6)]GlcNAc
# Outline: as §1
# Gal4S(b1-4)GlcNAc = target: Gal4S(b1-4)GlcNAc
# Outline: as §1
# GalNAc(b1-3)Gal = target: GalNAc(b1-3)Gal
# Outline: as §1
# GalNAc(b1-4)GlcNAc = target: GalNAc(b1-4)GlcNAc
# Outline: as §1
# GalNAc3S(b1-4)GlcNAc3S = target: GalNAc3S(b1-4)GlcNAc3S
# Outline: as §1
# GalNAc6S(b1-4)GlcNAc = target: GalNAc6S(b1-4)GlcNAc
# Outline: as §1
# [19] = target: GlcNAc(b1-3)Gal(b1-4)GlcNAc(b1-2)[GlcNAc(b1-3)Gal(b1-4)GlcNAc(b1-6)]Man(a1-6)[GlcNAc(b1-3)Gal(b1-4)GlcNAc(b1-2)Man(a1-3)]Man(b1-4)GlcNAc(b1-4)GlcNAc
# Outline: as §1
# [20] = target: GlcNAc(b1-3)Gal(b1-4)GlcNAc(b1-3)Gal(b1-4)GlcNAc(b1-2)Man(a1-3)[GlcNAc(b1-3)Gal(b1-4)GlcNAc(b1-3)Gal(b1-4)GlcNAc(b1-2)Man(a1-6)]Man(b1-4)GlcNAc(b1-4)[Fuc(a1-6)]GlcNAc
# Outline: as §1
# [21] = target: GlcNAc(b1-4)[GlcNAc(b1-6)]GalNAc
# Outline: as §1
binder,measurement,setting,value
B1,glycan array binding signal (z-score),[1],-0.406
same,glycan array binding signal (z-score),[2],0.568
same,glycan array binding signal (z-score),[3],-0.227
same,glycan array binding signal (z-score),[4],0.873
same,glycan array binding signal (z-score),Fuc(a1-2)Gal(b1-4)Glc,-0.387
same,glycan array binding signal (z-score),[5],-0.34
same,glycan array binding signal (z-score),[6],3.22
same,glycan array binding signal (z-score),[7],3.46
same,glycan array binding signal (z-score),[8],0.425
same,glycan array binding signal (z-score),[9],3.47
same,glycan array binding signal (z-score),[10],3.4
same,glycan array binding signal (z-score),Gal(a1-3)Gal,-0.427
same,glycan array binding signal (z-score),Gal(a1-4)Gal(b1-4)GlcNAc,-0.412
same,glycan array binding signal (z-score),Gal(b1-2)Gal,-0.312
same,glycan array binding signal (z-score),[11],-0.402
same,glycan array binding signal (z-score),[12],-0.399
same,glycan array binding signal (z-score),[13],-0.418
same,glycan array binding signal (z-score),[14],3.02
same,glycan array binding signal (z-score),[15],-0.372
same,glycan array binding signal (z-score),[16],-0.394
same,glycan array binding signal (z-score),[17],-0.418
same,glycan array binding signal (z-score),[18],-0.379
same,glycan array binding signal (z-score),Gal4S(b1-4)GlcNAc,-0.407
same,glycan array binding signal (z-score),GalNAc(b1-3)Gal,3.51
same,glycan array binding signal (z-score),GalNAc(b1-4)GlcNAc,3.5
same,glycan array binding signal (z-score),GalNAc3S(b1-4)GlcNAc3S,-0.428
same,glycan array binding signal (z-score),GalNAc6S(b1-4)GlcNAc,3.82
same,glycan array binding signal (z-score),[19],-0.07
same,glycan array binding signal (z-score),[20],-0.329
same,glycan array binding signal (z-score),[21],-0.393

# Reference: the supplement of paper PMC8728848
